LmPK inhibitor: LmPK (Leishmania mexicana) enzyme inhibition. purified LmPK, Kinase-Glo ATP luminescence, 1 h. Potency, µM (top dose mostly 57.5 µM), most hits filed as inhibitors. 0.37% of 290,000 active. AID 1721
Target sequence (Q27686 whole entry, looked up): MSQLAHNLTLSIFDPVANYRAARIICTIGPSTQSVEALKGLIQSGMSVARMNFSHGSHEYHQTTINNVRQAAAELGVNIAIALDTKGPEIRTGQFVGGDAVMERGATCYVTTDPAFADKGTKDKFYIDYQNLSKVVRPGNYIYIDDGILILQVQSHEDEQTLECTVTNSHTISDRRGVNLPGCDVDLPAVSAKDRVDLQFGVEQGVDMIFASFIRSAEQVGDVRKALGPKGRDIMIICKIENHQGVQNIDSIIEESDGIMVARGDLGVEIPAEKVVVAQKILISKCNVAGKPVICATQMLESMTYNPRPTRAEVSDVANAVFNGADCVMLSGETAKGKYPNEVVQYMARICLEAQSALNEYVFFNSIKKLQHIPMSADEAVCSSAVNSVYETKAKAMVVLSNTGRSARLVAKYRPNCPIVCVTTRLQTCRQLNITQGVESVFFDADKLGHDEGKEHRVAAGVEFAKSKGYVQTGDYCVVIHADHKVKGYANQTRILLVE
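In 50 mM imidazole pH 7.2 with 7 mM MgCl2, LmPK (0.1 nM) turned over PEP (0.5 mM) and ADP (0.1 mM) for 1 h at room temperature. Luciferase read-out of ATP.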
Cycloheximide cs: counter-screen for Shiga toxin inhibitors: cycloheximide protein synthesis inhibition; max response, %; 12% of 300,000 active; AID 2314; cell reporter, cycloheximide protein synthesis inhibition counterscreen; in the data active = max response mostly above about 13%, no sharp cut-off; inactive = mostly below about 14%; also: read at 38.3 µM for the half of the compounds with a filed dose
Shiga toxin inh: blocks Shiga toxin action in Vero cells; Vero cells, Shiga toxin protein synthesis inhibition reporter; inhibition, % at 38.7 µM; 9.2% of 290,000 active; AID 2315; in the data active = inhibition mostly above about 28%, no sharp cut-off; inactive = mostly below about 43%
NS1 function inh: inhibitors of influenza NS1 protein function; Potency, µM (titrated, usually from 46.1 µM); 0.4% of 270,000 active; calls by dose curve; also: actives are rising curves; nearly all actives have a fitted effect of over 50% in size
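A cell-based growth assay was used: compounds that relieve NS1-induced slow growth of budding yeast raise OD600. Assay medium was yeast nitrogen base with ammonium sulphate and -URA supplement, pH 6.0, with 2% galactose.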
Giardia FBPA inh: Giardia lamblia aldolase inhibition; A8B2U2; purified Giardia FBPA; Potency, µM (series often up to 59.6 µM), usual class: inhibitors; 0.71% of 290,000 active; AID 2451; also: nearly all actives have a fitted effect of over 55% in size
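Giardia FBPA (40 nM reagent) was preincubated 10 min at RT with compound (up to 57.5 uM final), then substrate plus GAPDH/TPI/NAD/arsenate coupling system with diaphorase/resazurin was added; resorufin fluorescence (525/598 nm) was read after 20 min.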
A number is an active result; [ ] = another dose, or the depositor's remark. Sampled rows, rich in hits. Any-hit rate of the full collection: about 14%. Unless noted, calls follow the shape of the dose curve; as a rule, active = well fitted curve in the direction sought with a large enough effect; inconclusive = small, poorly fitted or top-dose-only effect, or another doubt; inactive = no such curve, though single readings can be large; an effect the other way counts as inactive or inconclusive.

`O=C(Nc1cccc(-c2cn3cccnc3n2)c1)c1ccco1` gave LmPK inhibitor inactive, Cycloheximide cs 24, Shiga toxin inh inactive, NS1 function inh inactive and Giardia FBPA inh inactive.
For CC(C)CCn1c(=O)c2ccccc2n2c(CCC(=O)NCC3CCCO3)nnc12 (stereo unspecified) the results were LmPK inhibitor inactive, Cycloheximide cs inactive, Shiga toxin inh inactive and NS1 function inh inactive.
Screening Cc1ccc(N(C(=O)Cn2nnc3ccccc32)C(C(=O)NCc2ccccc2)c2ccccn2)cc1 (stereo unspecified) returned LmPK inhibitor inactive, Cycloheximide cs inactive, Shiga toxin inh inactive, NS1 function inh inactive and Giardia FBPA inh inactive.
CCOC(=O)Cc1csc(NC(=O)c2ccc(F)cc2)n1 was read as LmPK inhibitor inactive, Cycloheximide cs inactive, Shiga toxin inh inactive, NS1 function inh inactive and Giardia FBPA inh inactive.
O=C(Nc1ccc2c(c1)OCCO2)c1ccc(Cl)c([N+](=O)[O-])c1 was read as LmPK inhibitor inactive, Cycloheximide cs 56, Shiga toxin inh active, NS1 function inh inactive and Giardia FBPA inh inactive.
For COCCn1c(C)cc(C(=O)CN2C(=O)NC3(CCCCCCC3)C2=O)c1C the results were LmPK inhibitor inactive, Cycloheximide cs 52, Shiga toxin inh 93, NS1 function inh inactive and Giardia FBPA inh inactive.
C(=N\Nc1nc2ccccc2[nH]1)/c1cccc2nccnc12 was read as LmPK inhibitor inactive, Cycloheximide cs 31, Shiga toxin inh inactive, NS1 function inh inactive and Giardia FBPA inh inactive.
For Cc1ccc(-n2ncc3c(NCc4ccc5c(c4)OCO5)ncnc32)c(C)c1 the results were LmPK inhibitor inactive, Cycloheximide cs inactive, Shiga toxin inh inactive, NS1 function inh inactive and Giardia FBPA inh inactive.
Screening Cn1nc(C(=O)OCc2ccccc2F)c2ccccc2c1=O returned LmPK inhibitor inactive, Cycloheximide cs inactive, Shiga toxin inh 35 and Giardia FBPA inh inactive.
Screening O=C(N/N=C/c1sc(=O)n(-c2ccccc2)c1Cl)c1ccccc1 returned LmPK inhibitor inconclusive, Cycloheximide cs 28, Shiga toxin inh 76, NS1 function inh inactive and Giardia FBPA inh inactive.
`CCS(=O)(=O)N1CCN(c2ccc([N+](=O)[O-])c(NCc3cccnc3)c2)CC1` gave LmPK inhibitor inactive, Cycloheximide cs inactive, Shiga toxin inh inactive, NS1 function inh inactive and Giardia FBPA inh inconclusive.
`COc1ccc(/C=N/NS(=O)(=O)c2ccccc2)cc1OC` gave LmPK inhibitor inactive, Cycloheximide cs inactive, Shiga toxin inh inactive, NS1 function inh inactive and Giardia FBPA inh inactive.
Screening O=[N+]([O-])c1ccc(-c2csc(N/N=C/c3cccnc3)n2)cc1 returned LmPK inhibitor inactive, Cycloheximide cs inactive, Shiga toxin inh inactive, NS1 function inh inactive and Giardia FBPA inh inactive.
Screening COC(C(=O)Nc1ccnn1C1CCN(C(=O)c2ccc(C=O)cc2)CC1)c1ccccc1 (stereo unspecified) returned LmPK inhibitor inactive, Cycloheximide cs inactive, Shiga toxin inh inactive, NS1 function inh inactive and Giardia FBPA inh inactive.
For Nc1nc2ccccc2n1C(=O)c1cccs1 the results were LmPK inhibitor inactive, Cycloheximide cs 51, Shiga toxin inh 91 and Giardia FBPA inh inactive.
Screening CCOC(=O)C1CCCN(C(=O)c2ccccc2NC(=O)C2=C(C)OCCS2)C1 (stereo unspecified) returned LmPK inhibitor inactive, Cycloheximide cs inactive, Shiga toxin inh inactive, NS1 function inh inactive and Giardia FBPA inh inactive.
CCOC(=O)c1[nH]c(C)c(C(=O)Nc2ccc(C)c(C)c2)c1C was read as LmPK inhibitor inactive, Cycloheximide cs 15, Shiga toxin inh inactive, NS1 function inh inactive and Giardia FBPA inh inactive.
`COC(=O)c1ccc(C(NC(=O)OCc2ccccc2)/C(=C/[C@@H](C)C(=O)N(C)C)c2cccnc2)cc1` (stereo partly specified) gave Giardia FBPA inh inactive.
`Cc1cc(NC(=O)CSc2ccc(-c3ccc(Br)cc3)nn2)no1` gave LmPK inhibitor inactive, Cycloheximide cs inactive, Shiga toxin inh inactive and NS1 function inh inactive.
CC1CCN(C(=O)c2ccc(NS(=O)(=O)c3cccc4cccnc34)cc2)CC1 was read as LmPK inhibitor inactive, Cycloheximide cs inactive, Shiga toxin inh inactive, NS1 function inh inactive and Giardia FBPA inh inactive.
CNc1nc(-c2ccc3c(c2)CCN3C(=O)c2ccc(F)cc2)cs1 was read as LmPK inhibitor inactive, Cycloheximide cs 45, Shiga toxin inh 91, NS1 function inh inactive and Giardia FBPA inh inactive.
`Cc1cc(C)cc(NC(=O)CSc2nnc(-c3ccccc3)n2N)c1` gave LmPK inhibitor inactive, Cycloheximide cs 14, Shiga toxin inh inactive, NS1 function inh inactive and Giardia FBPA inh inactive.
Screening Cc1nc(-c2ccccc2)sc1C(=O)NN returned LmPK inhibitor inactive, Cycloheximide cs inactive, Shiga toxin inh inactive and Giardia FBPA inh inactive.
`CC(C)(C)c1ccc(COC(=O)Nc2ccc(F)cc2)cc1` gave LmPK inhibitor inactive, Cycloheximide cs 19, Shiga toxin inh 35, NS1 function inh inactive and Giardia FBPA inh inactive.
`O=C(Nc1ccc(S(=O)(=O)N2CCCC2)cc1)c1cc(F)c(F)cc1Cl` gave LmPK inhibitor inactive, Cycloheximide cs inactive, Shiga toxin inh inactive and NS1 function inh inactive.
For C[C@H](C[C@H](N)C(=O)O)C(=O)O the results were Cycloheximide cs inactive, Shiga toxin inh inactive and Giardia FBPA inh inactive.
C(=N\Nc1ccc2ccccc2n1)/c1ccc2c(c1)OCCO2 was read as LmPK inhibitor inconclusive, Cycloheximide cs inactive, Shiga toxin inh inactive, NS1 function inh inactive and Giardia FBPA inh inactive.
Screening CC(C)=CCCC(C)C1CC[C@@]2(C)C3=C(CC[C@@]12C)C1(C)CCC(O)C(C)(C)C1CC3 (stereo partly specified) returned Giardia FBPA inh inactive.
`COc1ccc(-c2ccc(-c3cc(=O)oc4cc(OC)c(OC)c(OC)c34)cc2)cc1F` gave Cycloheximide cs 30.0, Shiga toxin inh 78.9 and Giardia FBPA inh inactive.
`O=C(N/N=C/c1ccc2cccnc2c1)c1ccco1` gave LmPK inhibitor inactive, Cycloheximide cs inactive, Shiga toxin inh 72 and Giardia FBPA inh inactive.
CCN(CC)CCNC(=O)c1ccc(NC(=O)c2ccc(COc3ccccc3)cc2)cc1 was read as LmPK inhibitor inactive, Cycloheximide cs 29, Shiga toxin inh inactive and NS1 function inh inactive.
CC(=O)Nc1nc2ccc(S(=O)(=O)N3CCCC3)cc2s1 was read as LmPK inhibitor inactive, Cycloheximide cs inactive, Shiga toxin inh inactive and NS1 function inh inactive.
Screening CC(C)(C)Nc1nc2ccc([N+](=O)[O-])cc2o1 returned LmPK inhibitor inactive, Cycloheximide cs 19, Shiga toxin inh inactive, NS1 function inh inactive and Giardia FBPA inh inactive.
Screening COc1ccc(S(=O)(=O)N/N=C/c2ccc(OCCN3CCOCC3)c(OC)c2)cc1 returned LmPK inhibitor inactive, Cycloheximide cs 20, Shiga toxin inh inactive, NS1 function inh inactive and Giardia FBPA inh inactive.
O=C(Nc1ccc2c(c1)OCO2)c1noc2c1CCCCC2 was read as LmPK inhibitor inactive, Cycloheximide cs 38, Shiga toxin inh 101, NS1 function inh inactive and Giardia FBPA inh inactive.
Screening COc1ccc(-c2cn3c(C)c(C(=O)Nc4cccc(C)n4)sc3n2)cc1 returned LmPK inhibitor inactive, Cycloheximide cs 12.3, Shiga toxin inh inactive, NS1 function inh inactive and Giardia FBPA inh inactive.

High-throughput results deposited in PubChem by National Center for Advancing Translational Sciences (NCATS).
